Bioassay records (PubChem)
FMDV antiviral – High Throughput Screening for Foot and Mouth Disease Virus Antivirals. 410,000 tested, 1.2% active. AID 1159524, 2015. Potency, µM (doses to about 57.9 µM), for inactives: at the top dose activity change, negative = inhibition, usual class: inhibitors. FMDV antiviral cell-based qHTS; calls by dose curve; tested in HEK293T cells; further: read-out not given here; potency means the concentration at half of the fitted maximal effect; on the % scale 0 is the no-effect control and ±100 the full control effect; nearly all actives have a fitted effect of over 45% in size
Cycloheximide cs – Cycloheximide Counterscreen for Small Molecule Inhibitors of Shiga Toxin | 300,000 tested, 12% active | cell reporter, cycloheximide protein synthesis inhibition counterscreen | max response, %; in the data active means max response mostly above about 13%, no sharp cut-off; inactive means mostly below about 14%; further: read at 38.3 µM for the half of the compounds with a filed dose; 0% is about no effect
Sm TGR inh – qHTS Assay for the Inhibitors of Schistosoma Mansoni Peroxiredoxins; Schistosoma mansoni thioredoxin glutathione reductase (TGR), Q962Y6; purified TGR, DTNB reduction, TNB absorbance 405 nm; Potency, µM (highest dose often 114 µM), inactives show at the highest dose activity change, negative = inhibition, actives largely listed as inhibitors; 360,000 tested, 3% active; AID 485364, 2010; active means well fitted inhibition curve with a large enough effect; inconclusive means small, poorly fitted or top-dose-only effect; inactive means no such curve, though single readings can be large or run the other way; further: potency means the concentration at half of the fitted maximal effect; on the % scale 0 is the no-effect control and ±100 the full control effect; nearly all actives have a fitted effect of over 60% in size
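Kinetic colorimetric format: TGR-catalysed, NADPH-driven DTNB reduction monitored via TNB absorbance. Enzyme dispensed at 20 nM; compound exposure 15 min at room temperature before reaction start.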
Shiga toxin inh – A qHTS for Small Molecule Inhibitors of Shiga Toxin; Vero cells, Shiga toxin protein synthesis inhibition reporter; inhibition, % at 38.7 µM; 290,000 tested, 9.2% active; in the data active means inhibition mostly above about 28%, no sharp cut-off; inactive means mostly below about 43%; further: 0% is about no effect
An asterisk follows results filed as active; ? = inconclusive; / = no result given; [ ] = remark or other dose. Only some compounds are listed: those with a hit (about 12% of all), similar ones and a draw of the others.

SMILES	FMDV antiviral	Cycloheximide cs	Sm TGR inh	Shiga toxin inh
CC(C)c1ccc(NC(=O)c2cccc(Br)c2)cc1	53%	36*	4%	119*
CSc1nc(N(C)CCO)c2sc3nc(-c4ccco4)c4c(c3c2n1)CCC4	-6%	1	1.4µM*	15
Cc1cc(NC(=O)CSc2nc3c(c(=O)n2Cc2ccccc2)SC(C)C3)no1 (stereo not given)	39%	-5	0%	15
CCOC(=O)c1ccc(NC(=O)c2cn3c4c(ccc(Cl)c4c2=O)OC(C)C3)cc1 (stereo not given)	-13%	/	-11%	/
[O-]/[N+](=C\c1ccccc1)c1ccc(Br)cc1	48%	/	-11%	/
COc1ccc(CN2CCC3(CCC(CNC(=O)c4ccnn4C)O3)CC2)c(C)c1C (stereo not given)	-4%	/	/	/
O=C(Nc1ccc(OC(F)(F)F)cc1)c1cnc2n(c1=O)CCS2	-4%	16*	-1%	21
CC1CN(CCC(=O)NC(c2cccnc2)C(F)(F)F)Cc2cc(Cl)ccc2O1 (stereo not given)	-7%	/	/	/
O=C(CSc1nc2cc(Cl)c(Cl)cc2[nH]1)c1ccc2c(c1)OCO2	6%	2	6%	20
O=C(c1cccc(-c2nnc(-c3ccccc3)o2)c1)N1CCCCC1	43%	51*	0%	66*
Cc1ccc(NC(=O)N2CCC(CN3CCCCCC3)CC2)c(Cl)c1	16%	/	?	/
O=C1CCSc2ccc(S(=O)(=O)Nc3ccc(Cl)c(C(F)(F)F)c3)cc2N1	25%	/	14%	/
COC(=O)c1cc(NC(=O)c2nn(C)c3c2CSc2ccccc2-3)cc(C(=O)OC)c1	-4%	/	8%	/
O=C1CC(c2ccc(Cl)cc2)Sc2nc(-c3ccc(F)cc3)nn21 (stereo not given)	-19%	/	4%	/
Cc1cccc(NC(=O)CSc2nc3ccccc3nc2N2CCCCC2)c1C	-23%	/	3%	/
Cc1[nH]c2ccccc2c1CCNC(=O)c1ccc2nccnc2c1	2%	15*	-4%	/
COC(=O)c1ccc2nc(Nc3nc4c(F)cc(F)cc4s3)sc2c1	0.25µM*	57*	2%	-15
CCc1ccc(NC(=O)c2ccc(Cn3nc(N4CCN(c5ccccc5)CC4)ccc3=O)o2)cc1	?	/	-6%	/
O=C(CSc1ccccn1)Nc1nc2ccccc2s1	37%	28*	-8%	19
CC(=O)Nc1ccc(-c2nc3ccc(NC(C)=O)cc3o2)cc1	64%	34*	2%	79*
CC(=O)c1ccc(N2CCC(c3cc(-c4ccc(Cl)cc4Cl)n[nH]3)CC2)c([N+](=O)[O-])c1	20µM*	-1	8%	-6
COc1cccc(C(=O)NCCC2=CCCCC2)c1	0%	30*	-1%	74*
C/C=C/c1ccc(OCCCn2cncn2)c(OC)c1	32%	11*	-12%	27
CCOc1ccc(NC(=O)CN2C(C(=O)OC)=C(c3ccccc3)c3cc(Cl)ccc3S2(=O)=O)cc1	-14%	/	8%	/
Clc1ccc(OCc2nnc3n2CCCCC3)c(Cl)c1	32%	28*	4%	56*
SMILES	FMDV antiviral	Cycloheximide cs	Sm TGR inh	Shiga toxin inh
Nc1c(C(=O)Nc2ccc(C(=O)O)cc2)sc2nc3c(cc12)CCCC3	16µM*	/	8%	/
Cc1ccc2c(c1)c(=O)c1ccccc1n2CCCC(=O)Nc1ccc(F)cc1F	-10%	/	-2%	/
COc1cc(/C=C2/C(=N)N3C(SC)=NSC3=NC2=O)ccc1OC(=O)c1ccco1	41%	29*	-2%	84
COc1ccccc1Nc1nc(Cl)nc(NC(C)(C)C)n1	?	11*	8%	9
CCN1CCN(c2ncc3c(n2)CCN(Cc2ccccc2C)C3)CC1	-19%	/	-2%	/
COc1ccc(OC)c2sc(N3CCN(C(=O)c4ccc5c(c4)CCCC5)CC3)nc12	-6%	/	0%	/
CCOC(=O)c1sc(N2C(=O)c3oc4ccc(C)cc4c(=O)c3C2c2ccccc2F)nc1C (stereo not given)	-11%	/	-4%	/
O=C(Nc1cccc(-c2nc3ccccc3o2)c1)c1ccc(N2C(=O)C3C4C=CC(C4)C3C2=O)cc1 (stereo not given)	32µM*	-1	-15%	21
O=C(NCc1ccco1)c1ccc2c(c1)N(Cc1ccc(Cl)cc1)CCS2	-16%	8.3*	?	45*
CN(Cc1ncc[nH]1)C(=O)CC1C(=O)NCCN1Cc1c(F)cccc1Cl (stereo not given)	-7%	1	-5%	12
Cc1ccc(N2C(=O)CC(c3c[nH]c4ccccc34)C2=O)cc1 (stereo not given)	-2%	15	-11%	20
OC(C#CCCN1CCCCC1)(c1ccccc1)c1ccccc1	-4%	6	-18%	-5
O=C(Nc1ccc(N2CCCCC2)cc1)c1ccc(F)cc1F	-11%	42*	0%	45*
CSc1ccc(CCNC(=O)C(C)n2nc(C)c3sc4ccccc4c3c2=O)cc1 (stereo not given)	0%	/	1%	/
Cc1c(NC(=O)c2ccc(COc3ccc4ccccc4c3)o2)c(=O)n(-c2ccccc2)n1C	-2%	31*	-27%	91*
Cc1cc(C)n2c(Br)c(CSc3nc4ccccc4o3)nc2n1	47%	41*	0%	40
COc1ccccc1NC(=O)Cn1c(=O)n(Cc2nc(C)no2)c(=O)c2cc3c(cc21)OCO3	-12%	/	0%	/
O=C(Nc1nc2cc3c(cc2s1)OCCO3)c1cccc(N2C(=O)CCC2=O)c1	-2%	21*	-8%	36*
CCOc1ccc(-n2c(=O)c3c4c(sc3n(Cc3cccc(C)c3)c2=O)CCCC4)cc1	?	/	11%	/
Cc1c(C(=O)Nc2nc3ccccc3[nH]2)oc2ccccc12	-27%	47*	-1%	100*
O=C(O)c1cccc(S(=O)(=O)Nc2ccccc2C(=O)NCCc2ccccc2)c1	16%	29*	-6%	46*
CSc1ccccc1OCc1cc(C(=O)NCCn2ccnc2C)no1	-1%	2	5%	40
Nc1nnc2c(n1)[nH]c1ccccc12	-11%	/	-1%	/
CCc1ccc(OCC(=O)NNC(=O)c2cnccn2)c(Br)c1	31%	18*	7%	39*
FC(F)(F)c1ccc(N/N=C/c2cccnc2)nc1	36%	41*	-19%	71*
SMILES	FMDV antiviral	Cycloheximide cs	Sm TGR inh	Shiga toxin inh
CCC(Oc1ccccc1)C(=O)Nc1ccc(O)c(-c2nc3cc(C)ccc3o2)c1 (stereo not given)	0%	/	9%	/
O=C(COc1ccccc1)Nc1nc(-c2ccc(S(=O)(=O)N3CCOCC3)cc2)cs1	14µM*	-3	1%	-5
COc1cc(N=c2c([N+](=O)[O-])nn(-c3ccc4c(c3)OCCO4)n2O)cc(OC)c1	-27%	29*	?	19*
Cc1ccc(N2C(=O)CSC23C(=O)N(CC(=O)NC2CCCCC2)c2ccccc23)cc1C (stereo not given)	-5%	/	6%	/
Cc1ccc(Cn2ccsc2=NC(=O)CCl)cc1	?	32*	14µM*	45*
Cc1cccn2cc(-c3cccc(S(=O)(=O)N4CCOCC4)c3)nc12	-2%	-2	5%	13
C=CCN1C(=O)/C(=C/c2cccs2)C(=O)NC1=S	-23%	0	10µM*	-1
COC(=O)c1ccc(OCC(=O)N2CCCc3ccccc32)cc1	32%	0	6%	-3
COCCCc1cc(F)c(S(=O)(=O)N2CCN(S(=O)(=O)c3ccc4c(c3)OCCO4)CC2)cc1F	/	-1	/	-2
